From PubChem BioAssay AID588814 (The Scripps Research Institute Molecular Screening Center, 2011)
Among all 360,000 compounds or so, about 1,200 (0.33%) were called active.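 Rule for the calls: active = activation above the run's mean compound activation plus 3 SD (cut at about 16% in these data); inactive = the rest.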 What follows is part of a selection rich in actives, with near analogues and random picks from the rest.

Each molecule was assayed against Muscarinic acetylcholine receptor M1 (Homo sapiens) (UniProt P11229) (assay: human M1 muscarinic receptor agonists, primary screen, Fluo-8 calcium fluorescence, CHO-K1 cells, HTS (AID 588814;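 note: peak over basal fluorescence ratio within a 140 s kinetic read after compound addition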)). Conditions: CHO-K1 hM1, Fluo-8 calcium fluorescence, agonist mode; at 3 µM; hits give high values; 0% DMSO, 100% acetylcholine EC100.
Chain of Muscarinic acetylcholine receptor M1 (Homo sapiens) (P11229 whole entry, looked up): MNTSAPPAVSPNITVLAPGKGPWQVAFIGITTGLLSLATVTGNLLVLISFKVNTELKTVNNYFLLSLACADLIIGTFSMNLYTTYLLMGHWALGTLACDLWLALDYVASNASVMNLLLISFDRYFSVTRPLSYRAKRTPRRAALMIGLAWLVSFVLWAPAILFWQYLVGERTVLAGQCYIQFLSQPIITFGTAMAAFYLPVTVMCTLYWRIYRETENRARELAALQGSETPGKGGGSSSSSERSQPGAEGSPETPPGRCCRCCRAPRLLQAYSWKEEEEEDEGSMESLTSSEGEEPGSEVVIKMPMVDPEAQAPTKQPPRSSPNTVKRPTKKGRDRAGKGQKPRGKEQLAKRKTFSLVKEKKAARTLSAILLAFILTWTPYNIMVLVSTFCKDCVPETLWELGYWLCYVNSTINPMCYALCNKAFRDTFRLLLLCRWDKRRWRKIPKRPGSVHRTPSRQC

activation, inactive:
Cc1cccc(NC(=O)c2ccc3c(=O)n(CC4CCCO4)c(=S)[nH]c3c2)c1 (stereo unspecified) -0.37%
O=C(COC(=O)c1ccc(Cl)nc1)NCc1ccc2c(c1)OCO2 -4.12%
CC1CC(C)(C)CC2(C1)NC(=O)N(CC(=O)Nc1nccs1)C2=O (stereo unspecified) -1.16%
O=C(Nc1ccc(F)cc1)C1CCCN(S(=O)(=O)c2ccc(-n3cnnn3)cc2)C1 (stereo unspecified) -3.35%
COCCNc1ncnc2c1nc1n2CCCC1 -3.29%
COc1ccc(C(CCNCc2ccccc2F)c2ccc(F)cc2)cc1 (stereo unspecified) -4.82%
Cc1ccc2oc(=O)ccc2c1 -4.21%
Cc1cccc(NC(=S)NCCc2ccc(Cl)cc2)c1C -5.48%
Cc1ccc(S(=O)(=O)NCc2nc3ccccc3c(=O)n2N)cc1 -0.65%
Nc1cc(=O)n(Cc2ccccc2)c(=O)n1Cc1ccccc1 -2.41%
O=C(CSc1nnc2c(n1)[nH]c1ccccc12)NC1CCCCC1 -3.41%
O=C(NCCc1c[nH]c2ccccc12)C1CCN(Cc2ccc(Br)cc2)CC1 -4.6%
Cc1ccc(-c2nn(-c3ccccc3)cc2C(=O)NC2CCC(O)CC2)cc1 (stereo unspecified) 0.01%
Cc1ccc(SCC(=O)Nc2nncs2)cc1 0.6%
Cc1ccc(S(=O)(=O)N(Cc2ccc(Cl)cc2)c2ccccc2C(=O)NCc2cccnc2)cc1 -7.63%
O=C(CCc1ccccc1)NNC(=O)COc1ccc(Cl)cc1 1.21%
COc1ccc(C(=O)NC(=O)CSc2nnc(-c3ccco3)n2-c2ccccc2)cc1 -3.2%
Cc1c[n+]([O-])ccc1[N+](=O)[O-] -2.04%
Nc1ncnc2c1ncn2[C@@H]1O[C@H](C(=O)NS(=O)(=O)c2c(Cl)nc3sccn23)[C@@H](O)[C@H]1O -1%
O=c1c2ccccc2c(-c2ccccc2)nn1-c1ccccn1 -1.79%
FC(F)Oc1ccccc1C1CC(c2ccc(Br)s2)Nc2ncnn21 (stereo unspecified) 0.72%
Cc1noc(C)c1C(=O)NCC1COc2ccccc2O1 (stereo unspecified) -2.12%
Cc1cc(=O)oc2c3c(cc(OCC(=O)NCC(O)c4ccccc4)c12)OC(C)(C)CC3 (stereo unspecified) 0.12%
O=C(CN1C(=O)CC(c2ccccc2)S(=O)(=O)c2ccccc21)NC1CCCC1 (stereo unspecified) -3.97%
COc1ccccc1N1CCN(C(=O)c2cn(-c3ccccc3)nc2-c2cccnc2)CC1 0.62%
CC(C)CC(=O)NC(=S)NCc1ccccc1 -7.45%
Cc1ccc(-c2nnc(C)c(N3CC(C)OC(C)C3)n2)cc1 (stereo unspecified) -3.38%
CCN(CC)c1ccc(/C=N/NC(=O)CNC(=O)c2cccs2)cc1 -4.5%
Cc1ccc(C2(C)NC(=O)N(CC(=O)Nc3ccccc3C(=O)N3CCCCC3)C2=O)cc1 (stereo unspecified) 0.58%
COc1ccc(N/N=C2/CCCCC2=O)cc1 -3.78%
CN(C)CCNC(=O)c1ccc(Cl)c2cc3ccccc3nc12 -6.82%
COc1ccc(-n2c(-c3ccc(Cl)cc3)n[nH]c2=S)c(OC)c1 -4.14%
Cc1cc(C)c(S(=O)(=O)N2CCC(C(=O)OCc3c(C)noc3C)CC2)c(C)c1 -3.3%
O=C1CCN(CCc2ccccc2)CCN1CCOc1ccccc1 -5.27%
CCCc1ccc(OCC(=O)NNC(=S)NC(=O)c2ccco2)cc1 4.47%
CC(C)(CNC(=O)Cc1ccc(Cl)cc1Cl)N1CCOCC1 -10.7%
O=C(COc1ccc(Cl)cc1)NC(=S)Nc1ccccc1N1CCOCC1 0.8%
CC(C)COC(=O)c1ccc(NC(=O)C2C3C=CC(C3)C2C(=O)O)cc1 (stereo unspecified) -3%
Cc1ccccc1NC(=O)c1cc(S(=O)(=O)N2CCOCC2)cs1 -2.94%
Cc1ccccc1N/C(SCc1ccc(Cl)cc1)=C(/C#N)C(N)=O -7.61%
O=C(Nc1cccc2c1CCCC2)C1CCN(C(=O)NC2CCCCC2)CC1 -2.08%
COCCCNC(=O)C1CC(=O)N(c2ccc(C)cc2)C1 (stereo unspecified) -2.9%
O=C1CCN(CCCc2ccccc2)CCN1CCO -5.68%
CCOC(=O)C1(Cc2cccc(OC)c2)CCCN(S(=O)(=O)c2cccnc2)C1 (stereo unspecified) -1.49%
CCc1ccc(NC(=O)N2CCc3ccccc3C2)cc1 -5.56%
COc1cc(NC(=O)CN2C(=O)NC(C)(c3ccc(OC(F)F)cc3)C2=O)cc(OC)c1OC (stereo unspecified) 5.37%
Nc1ncnc2c1ncn2[C@@H]1O[C@H](CNC(=O)[C@H](N)Cc2cccnc2)[C@@H](O)[C@H]1O -1.79%
Cc1ccc(NC2=C(Cl)C(=O)OC2OC(=O)c2ccccc2C)cc1 (stereo unspecified) -9.26%
O=C(COc1ccc(Cl)cc1)Nc1ccccc1CO -3.25%
N#C/C(=C\c1ccc(N2CCOCC2)o1)C(=O)N1CCOCC1 2.53%

activation, active:
COc1ccc(C(=O)CN2C(=O)NC(C)(c3ccc(C)cc3)C2=O)cc1OC (stereo unspecified) 16.2%
Nc1c(C(=O)c2cccs2)sc2nsc(SCCN3CCCCC3)c12 40.6%
NS(=O)(=O)c1ccc(NC(=O)COC(=O)c2c3c(nc4ccccc24)/C(=C\c2ccc4c(c2)OCO4)CCC3)cc1 62.8%
CN1C(=O)c2cccc3c(N)ccc(c23)C1=O 118%
COc1ccc(C(=O)NC(=S)NNC(=O)CCc2ccccc2)cc1 34.7%
Cc1nn(C)cc1N1C(=O)c2cccc3c(N)ccc(c23)C1=O 44.5%
Cc1onc(-c2ccccc2)c1C(=O)NNC(=S)NC(=O)c1ccc(F)cc1 70.4%
c1ccc2c(c1)OCC(CNc1ncnc3nc[nH]c13)O2 (stereo unspecified) 134%
CCCCC(=O)NNC(=S)NC(=O)C(c1ccccc1)c1ccccc1 88.8%
Nc1ccc2nc3c(=O)[nH]c(=S)[nH]c3nc2c1 18.4%
CC(NC(=O)CSc1nc2c(cc1C#N)CN(C)CC2)c1ccccc1 (stereo unspecified) 18.6%
